Data taken from PubChem BioAssay (Tox21).
Records with an inconclusive call do not appear. Activity calls are given as the source filed them. Unless noted, calls follow the shape of the dose curve; as a rule, active = well fitted curve in the direction sought with a large enough effect in the repeat runs; inconclusive = weak or mixed curves; inactive = no such curve, though single readings can be large; an effect the other way counts as inactive or inconclusive.

Key:
[1] = biological target: Estrogen receptor beta (Homo sapiens) (UniProt Q92731); experiment: qHTS assay to identify small molecule antagonists of the estrogen receptor beta (ER-beta) signaling pathway (AID 1259378; active = well fitted inhibition curve with a large enough effect in the signal ratio in the repeat runs, not every such curve was filed as active; the % refers to the signal ratio)
Sequence of Estrogen receptor beta (Homo sapiens) (Q92731 whole entry, looked up): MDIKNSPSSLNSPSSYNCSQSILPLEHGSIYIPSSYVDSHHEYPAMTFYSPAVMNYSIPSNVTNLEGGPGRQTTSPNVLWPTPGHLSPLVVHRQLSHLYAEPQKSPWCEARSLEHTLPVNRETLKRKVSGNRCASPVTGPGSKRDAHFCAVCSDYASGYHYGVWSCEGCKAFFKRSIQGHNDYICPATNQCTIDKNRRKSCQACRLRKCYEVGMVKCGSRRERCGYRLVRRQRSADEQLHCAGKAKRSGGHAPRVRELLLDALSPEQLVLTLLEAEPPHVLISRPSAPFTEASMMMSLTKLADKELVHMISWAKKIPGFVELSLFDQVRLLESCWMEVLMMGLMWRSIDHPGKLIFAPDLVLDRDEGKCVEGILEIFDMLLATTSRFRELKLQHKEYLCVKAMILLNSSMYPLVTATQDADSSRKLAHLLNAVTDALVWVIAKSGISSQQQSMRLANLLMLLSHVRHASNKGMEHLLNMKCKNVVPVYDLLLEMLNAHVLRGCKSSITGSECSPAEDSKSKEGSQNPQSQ
In short: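 Antagonist mode: compounds added to beta-lactamase reporter HEK293T ER-beta-UAS cells stimulated with E2 (1nM final), 16 hr at 37C. LiveBLAzer B/G FRET substrate, 2 hours room temperature, fluorescence read-out.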

[2] = qHTS assay to identify small molecule agonists of the androgen receptor (AR) signaling pathway in the presence of an antagonist - cell viability counter screen (AID 1259379);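 also: MDA-kb2 human breast cancer cells carrying an MMTV luciferase reporter; series mostly up to about 92 µM; nearly all actives have a fitted effect of over 25% in size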
In short: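 Fluorescence from CellTiter-Fluor, added after 15 hr and read 1 hr later, gave cell viability. Cells were MDA-kb2 exposed to compounds (15 concentrations) in the presence of 3.0uM nilutamide at 37C, 0% CO2.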

[3] = qHTS assay to identify small molecule agonists of the estrogen receptor beta (ER-beta) signaling pathway - cell viability counter screen (AID 1259380); also: nearly all actives have a fitted effect of over 30% in size
In short: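 Same-well viability counter screen. Cells: ER-beta-UAS-bla HEK293T, plated 6 hr before compound, in 2% charcoal-stripped FBS. Compound exposure 16 hr, 37C; viability by CellTiter-Glo luminescence after 30 min at room temperature.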

[4] = biological target: Androgen receptor (Homo sapiens) (UniProt P10275); experiment: qHTS assay to identify small molecule agonists of the androgen receptor (AR) signaling pathway in the presence of an antagonist (AID 1259381; calls by dose curve; also: nearly all actives have a fitted effect of over 15% in size)
Sequence of Androgen receptor (Homo sapiens) (P10275 whole entry, looked up): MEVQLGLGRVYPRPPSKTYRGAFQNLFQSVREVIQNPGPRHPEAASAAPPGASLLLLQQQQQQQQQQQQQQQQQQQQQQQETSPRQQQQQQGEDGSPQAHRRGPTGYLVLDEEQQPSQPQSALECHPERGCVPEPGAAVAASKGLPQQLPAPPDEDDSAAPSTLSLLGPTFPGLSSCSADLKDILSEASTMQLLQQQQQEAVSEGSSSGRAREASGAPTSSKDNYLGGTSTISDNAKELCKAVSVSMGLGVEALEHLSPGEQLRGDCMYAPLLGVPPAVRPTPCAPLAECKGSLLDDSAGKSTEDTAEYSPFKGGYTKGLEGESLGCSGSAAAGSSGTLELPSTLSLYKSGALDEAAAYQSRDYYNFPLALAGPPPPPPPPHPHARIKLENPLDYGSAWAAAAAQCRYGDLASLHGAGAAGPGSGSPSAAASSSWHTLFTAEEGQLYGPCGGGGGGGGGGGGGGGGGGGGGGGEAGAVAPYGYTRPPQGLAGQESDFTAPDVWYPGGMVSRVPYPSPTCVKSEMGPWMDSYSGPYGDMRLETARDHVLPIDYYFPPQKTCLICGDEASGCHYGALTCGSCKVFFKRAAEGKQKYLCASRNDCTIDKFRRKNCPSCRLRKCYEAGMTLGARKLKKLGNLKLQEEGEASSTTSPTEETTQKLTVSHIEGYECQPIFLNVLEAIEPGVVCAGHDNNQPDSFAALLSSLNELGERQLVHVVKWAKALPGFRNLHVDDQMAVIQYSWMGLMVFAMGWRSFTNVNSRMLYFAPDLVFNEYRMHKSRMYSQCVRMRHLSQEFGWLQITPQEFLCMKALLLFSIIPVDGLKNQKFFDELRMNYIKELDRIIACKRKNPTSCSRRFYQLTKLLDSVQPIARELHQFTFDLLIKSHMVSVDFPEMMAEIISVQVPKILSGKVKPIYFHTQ
In short: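 Cells are MDA-kb2 (human breast carcinoma, MMTV-luc, AR/GR responsive). Nilutamide is present at 3.0uM final throughout; compounds are added at 15 concentrations and incubated 16hr at 37C before ONE-Glo luminescence detection.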

[5] = qHTS assay to identify small molecule antagonists of the estrogen receptor beta (ER-beta) signaling pathway - cell viability counter screen (AID 1259382);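 also: HEK293T cells carrying ER-beta-UAS-bla reporter stimulated with estradiol; series mostly up to about 92 µM; nearly all actives have a fitted effect of over 55% in size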
In short: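 Following a 6 hr plating period, HEK293T cells carrying a UAS-driven beta-lactamase reporter under ER-beta control received compounds and 1nM E2 (final). After 16 hr at 37C and 2 hr substrate loading, CellTiter-Glo luminescence indicated viability.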

[6] = qHTS assay to identify small molecule agonists or antagonists of the thyroid stimulating hormone receptor (TSHR) signaling pathway - wild type cell line counter screen (AID 1259384; calls by dose curve)
In short: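 Counter screen in untransfected Hek293: compounds (15-point titration, triplicate) plus phosphodiesterase inhibitor Ro20-1724 added after 18 h plating; 30 min RT. Intracellular cAMP via competitive d2/cryptate immunoassay, 1 h incubation.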

[7] = biological target: Thyrotropin receptor (Homo sapiens) (UniProt P16473); experiment: qHTS assay to identify small molecule antagonists of the thyroid stimulating hormone receptor (TSHR) signaling pathway (AID 1259385; calls by dose curve; also: nearly all actives have a fitted effect of over 20% in size)
Sequence of Thyrotropin receptor (Homo sapiens) (P16473 whole entry, looked up): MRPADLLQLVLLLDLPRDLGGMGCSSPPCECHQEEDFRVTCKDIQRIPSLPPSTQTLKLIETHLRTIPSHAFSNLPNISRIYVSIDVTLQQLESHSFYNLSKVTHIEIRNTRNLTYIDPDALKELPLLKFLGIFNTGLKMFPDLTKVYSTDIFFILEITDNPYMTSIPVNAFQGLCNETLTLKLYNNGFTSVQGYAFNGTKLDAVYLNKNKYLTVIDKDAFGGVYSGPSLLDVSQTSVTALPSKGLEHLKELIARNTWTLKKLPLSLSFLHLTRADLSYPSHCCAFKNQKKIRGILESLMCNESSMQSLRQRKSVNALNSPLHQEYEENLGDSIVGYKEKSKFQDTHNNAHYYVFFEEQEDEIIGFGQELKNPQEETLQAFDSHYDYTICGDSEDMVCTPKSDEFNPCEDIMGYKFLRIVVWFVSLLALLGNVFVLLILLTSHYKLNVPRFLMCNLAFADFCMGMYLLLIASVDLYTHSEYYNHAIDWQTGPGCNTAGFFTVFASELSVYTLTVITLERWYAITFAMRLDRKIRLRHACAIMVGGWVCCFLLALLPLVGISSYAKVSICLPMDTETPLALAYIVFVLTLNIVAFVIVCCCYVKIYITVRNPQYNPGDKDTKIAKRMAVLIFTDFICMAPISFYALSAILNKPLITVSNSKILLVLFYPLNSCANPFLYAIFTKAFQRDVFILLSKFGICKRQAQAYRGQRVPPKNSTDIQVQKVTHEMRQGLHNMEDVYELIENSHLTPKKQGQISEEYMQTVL
In short: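 Antagonist mode: compound-treated TSHR-expressing HEK293 cells were stimulated with 1.5 ng/mL TSH (final) in presence of Ro20-1724 for 30 min at RT. HTRF cAMP detection after 1 h; each compound tested at 15 concentrations, triplicate.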

[8] = biological target: Progesterone receptor (Homo sapiens) (UniProt P06401); experiment: qHTS assay to identify small molecule agonists of the progesterone receptor (PR) signaling pathway (AID 1346784; calls by dose curve; also: nearly all actives have a fitted effect of over 30% in size)
Sequence of Progesterone receptor (Homo sapiens) (P06401 whole entry, looked up): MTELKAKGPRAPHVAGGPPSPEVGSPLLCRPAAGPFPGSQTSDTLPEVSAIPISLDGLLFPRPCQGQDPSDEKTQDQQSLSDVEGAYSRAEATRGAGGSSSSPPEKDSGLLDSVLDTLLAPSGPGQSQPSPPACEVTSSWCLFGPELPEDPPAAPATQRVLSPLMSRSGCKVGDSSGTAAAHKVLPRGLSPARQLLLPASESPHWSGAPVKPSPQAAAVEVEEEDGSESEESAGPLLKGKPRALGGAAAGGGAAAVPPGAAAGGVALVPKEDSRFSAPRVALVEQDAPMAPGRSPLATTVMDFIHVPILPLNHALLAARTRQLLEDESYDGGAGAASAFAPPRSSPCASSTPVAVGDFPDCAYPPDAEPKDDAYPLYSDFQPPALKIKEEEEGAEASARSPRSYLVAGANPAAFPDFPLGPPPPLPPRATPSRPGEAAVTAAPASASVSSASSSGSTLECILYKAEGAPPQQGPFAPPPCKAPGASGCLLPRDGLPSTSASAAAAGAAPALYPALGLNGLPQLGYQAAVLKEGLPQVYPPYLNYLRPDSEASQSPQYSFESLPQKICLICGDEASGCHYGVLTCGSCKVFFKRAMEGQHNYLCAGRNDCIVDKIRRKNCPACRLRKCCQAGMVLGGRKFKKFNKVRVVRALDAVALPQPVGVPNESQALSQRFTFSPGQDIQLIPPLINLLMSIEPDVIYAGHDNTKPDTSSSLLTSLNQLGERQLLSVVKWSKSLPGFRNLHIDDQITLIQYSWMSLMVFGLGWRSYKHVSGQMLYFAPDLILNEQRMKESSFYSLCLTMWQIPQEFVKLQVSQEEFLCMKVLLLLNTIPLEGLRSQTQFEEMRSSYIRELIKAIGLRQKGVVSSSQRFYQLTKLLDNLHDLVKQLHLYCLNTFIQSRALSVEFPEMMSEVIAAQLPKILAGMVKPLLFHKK
In short: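 Reporter assay, GripTite PR-UAS-bla HEK 293T cells: 16 hr exposure to DMSO-dissolved compounds at 37C, 5% CO2, in steroid-depleted (2% charcoal-stripped FBS) medium; beta-lactamase measured by FRET fluorescence.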

[9] = biological target: Progesterone receptor (Homo sapiens) (UniProt P06401); experiment: qHTS assay to identify small molecule antagonists of the progesterone receptor (PR) signaling pathway (AID 1346795; active = well fitted inhibition curve with a large enough effect in the signal ratio in the repeat runs, not every such curve was filed as active; the % refers to the signal ratio)
In short: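 Stimulus R5020 at 1 nM final; cells HEK293T PR-UAS-bla; medium with 2% charcoal-stripped FBS; compound exposure 16 hr at 37C, 5% CO2; detection by FRET beta-lactamase substrate, 2 hr, room temperature.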

[10] = qHTS assay to identify small molecule antagonists of the progesterone receptor (PR) signaling pathway - cell viability counter screen (AID 1346798); also: series mostly up to about 92 µM; nearly all actives have a fitted effect of over 50% in size
In short: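 In the same plates used for the beta-lactamase readout, cell viability of compound- and R5020-treated PR-UAS-bla HEK293T cells (16 hr, 37C) was assessed by CellTiter-Glo luminescence.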

[11] = qHTS assay to identify small molecule agonists of the progesterone receptor (PR) signaling pathway - cell viability counter screen (AID 1346799; calls by dose curve; also: nearly all actives have a fitted effect of over 45% in size)
In short: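 Multiplexed viability read: CellTiter-Glo luminescence, 30 min RT, following LiveBLAzer FRET measurement on PR-UAS-bla HEK293T cells exposed to compounds 16 hr.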

[12] = qHTS assay to identify small molecule antagonists of the TGF-beta/Smad signaling pathway - cell viability counter screen (AID 1346824); also: nearly all actives have a fitted effect of over 50% in size
In short: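 Cytotoxicity counter-screen run in the same wells as the beta-lactamase Smad reporter read: CellTiter-Glo luminescence after 30 min at room temperature. HEK 293T SBE-bla cells had 5 hr compound exposure at 37 C with TGF-beta1 (0.25 ng/mL stock).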

[13] = qHTS assay to identify small molecule agonists of the TGF-beta/Smad signaling pathway - cell viability counter screen (AID 1346829); also: top concentration of the series differs between compounds; nearly all actives have a fitted effect of over 45% in size
In short: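 After overnight seating at 37 C and 5% CO2, reporter cells got compounds for 5 hr and FRET substrate for 2 hr; cell viability then came from CellTiter-Glo luminescence.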

[14] = qHTS assay to identify small molecule agonists of the TGF-beta/Smad signaling pathway (AID 1346859; active = well fitted activation curve with a large enough effect in the signal ratio in the repeat runs, not every such curve was filed as active; the % refers to the signal ratio; also: series mostly up to about 77 µM)
In short: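 Screening used HEK 293T SBE-bla cells at 4,000/well. Test agents: 5 hr, 37 C. Detection: FRET substrate, 2 hr RT, then excitation 405 nm with emissions at 460 and 530 nm.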

[15] = biological target: Thyrotropin-releasing hormone receptor (Homo sapiens) (UniProt P34981); experiment: qHTS assay to identify small molecule antagonists of the thyrotropin-releasing hormone receptor (TRHR) signaling pathway (AID 1346877; active = well fitted inhibition curve with a large enough effect in the repeat runs, not every such curve was filed as active; also: series mostly up to about 51 µM)
Sequence of Thyrotropin-releasing hormone receptor (Homo sapiens) (P34981 whole entry, looked up): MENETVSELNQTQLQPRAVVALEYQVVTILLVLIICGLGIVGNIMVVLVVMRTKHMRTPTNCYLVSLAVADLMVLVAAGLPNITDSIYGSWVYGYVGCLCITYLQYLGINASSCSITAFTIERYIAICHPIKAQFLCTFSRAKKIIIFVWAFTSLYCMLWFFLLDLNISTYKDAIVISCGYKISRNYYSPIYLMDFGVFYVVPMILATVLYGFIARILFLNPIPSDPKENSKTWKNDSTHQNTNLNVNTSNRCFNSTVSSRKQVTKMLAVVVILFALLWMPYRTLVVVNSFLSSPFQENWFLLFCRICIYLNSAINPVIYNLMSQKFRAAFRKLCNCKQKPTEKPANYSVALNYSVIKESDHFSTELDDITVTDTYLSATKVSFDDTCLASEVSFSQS
In short: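 Cells (TRHR-HEK293) are plated and kept 18 h at 37 °C/5% CO2. A calcium-sensitive dye is added for 2 h, compound follows for 5 min at room temperature, and TRH is then given at 1 nM final.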

[16] = biological target: Thyrotropin-releasing hormone receptor (Homo sapiens) (UniProt P34981); experiment: qHTS assay to identify small molecule agonists of the thyrotropin-releasing hormone receptor (TRHR) signaling pathway (AID 1346891; calls by dose curve; also: series mostly up to about 58 µM)
In short: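 Readout was intracellular calcium fluorescence in TRHR-Hek293 cells. Cells were incubated 18 h, dye-loaded 2 h at 37 °C, and treated with compound in agonist mode.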

[17] = Human pregnane X receptor (PXR) small molecule agonists, qHTS cell viability counter screen (AID 1346977); also: nearly all actives have a fitted effect of over 50% in size
In short: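 In each well, the PXR reporter HepG2 line was checked for viability: CellTiter-Fluor reagent added 23hr post-dosing, fluorescence read after 1hr incubation at 37C.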

[18] = Caspase-3/7 induction in HepG2 cells by small molecules, qHTS assay (AID 1346978); also: nearly all actives have a fitted effect of over 15% in size
In short: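 Caspase-3/7 induction was measured by Caspase-Glo 3/7 luminescence (30 min, room temperature) after a 17 hr compound exposure of wild-type HepG2 cells seeded at 2,000 per well and pre-incubated 5 hr.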

[19] = biological target: Estrogen receptor (Homo sapiens) (UniProt P03372); experiment: qHTS assay to identify small molecule agonists of the estrogen receptor alpha (ER-alpha) signaling pathway in the presence of an antagonist (AID 1259383; calls by dose curve; also: top concentration of the series differs between compounds; nearly all actives have a fitted effect of over 15% in size)
Sequence of Estrogen receptor (Homo sapiens) (P03372 whole entry, looked up): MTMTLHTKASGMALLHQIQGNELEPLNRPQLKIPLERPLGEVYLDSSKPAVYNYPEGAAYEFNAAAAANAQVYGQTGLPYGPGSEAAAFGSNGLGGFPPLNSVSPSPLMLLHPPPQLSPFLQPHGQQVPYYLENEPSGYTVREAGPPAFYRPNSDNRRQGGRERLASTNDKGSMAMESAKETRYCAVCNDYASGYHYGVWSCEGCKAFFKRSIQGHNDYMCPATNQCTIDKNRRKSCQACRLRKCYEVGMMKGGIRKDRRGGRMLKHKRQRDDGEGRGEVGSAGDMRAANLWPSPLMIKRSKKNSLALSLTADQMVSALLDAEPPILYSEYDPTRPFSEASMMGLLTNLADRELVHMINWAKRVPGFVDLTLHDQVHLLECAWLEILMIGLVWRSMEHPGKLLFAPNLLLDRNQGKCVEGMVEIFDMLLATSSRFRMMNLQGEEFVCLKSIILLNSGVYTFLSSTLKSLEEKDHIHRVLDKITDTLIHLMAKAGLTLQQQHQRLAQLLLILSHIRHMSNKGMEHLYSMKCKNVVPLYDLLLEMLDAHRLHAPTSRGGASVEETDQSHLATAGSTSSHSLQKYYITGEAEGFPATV
In short: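 Cells are hormone-deprived for 5 days (charcoal-stripped FBS, no phenol red), plated for 24hr, spiked with 10.0nM ICI-182,780, then dosed at 15 concentrations. After 22hr at 37C, ONE-Glo luminescence reports ERE-luciferase activity.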

[20] = qHTS assay to identify small molecule agonists of the estrogen receptor alpha (ER-alpha) signaling pathway in the presence of an antagonist - cell viability counter screen (AID 1259386);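 also: series mostly up to about 92 µM; cells exposed to compounds for 22 h at 37 °C before the viability read; nearly all actives have a fitted effect of over 30% in size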
In short: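 Cells are starved of estrogens for 5 days in charcoal-stripped serum, seeded for 24hr and co-treated with ICI-182,780 (10.0nM final) and test compounds. After 22hr at 37C, viability is read as CellTiter-Fluor fluorescence.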
% is scaled to controls: 0 for no effect and ±100 for the full control effect.

O=c1cccc[nH]1
inactive: Potency [1] | Potency [2] | Potency [3] | Potency [4] | Potency [5] | outcome [6] | Potency [7] | outcome [8] | Potency [9] | Potency [10] | Potency [11] | Potency [12] | Potency [13] | Potency [14] | Potency [15] | Potency [16] | Potency [17] | Potency [18]

C=CC(=C)CC/C=C(\C)CCC=C(C)C
inactive: activity, negative = inhibition [1] -20.6% [at 19 µM] | activity change, negative = cytotoxicity [2] 1.35% [at 19 µM] | activity change, negative = cytotoxicity [3] -10.3% [at 19 µM] | activity change, negative = cytotoxicity [5] -3.14% [at 19 µM] | activation [19] 1.51% [at 19 µM] | cAMP activity change [6] 3.85% [at 18.9 µM] | activity change, negative = inhibition [7] 0.374% [at 19 µM] | activity change, negative = cytotoxicity [20] -2.45% [at 19 µM] | activation [8] 0.395% [at 19 µM] | activity change, negative = inhibition [9] -8.93% [at 18.9 µM] | activity change, negative = cytotoxicity [10] -3.03% [at 18.9 µM] | activity change, negative = cytotoxicity [11] 7.16% [at 19 µM] | viability change, negative = cytotoxic [12] 6.24% [at 15.8 µM] | activity change, negative = cytotoxicity [13] 1.59% [at 15.8 µM] | activation [14] -1.49% [at 15.8 µM] | activity, negative = inhibition [15] -4.91% [at 10.5 µM] | activation [16] 0.335% [at 11.8 µM] | activity change, negative = cytotoxicity [17] 6.03% [at 19 µM] | caspase activation [18] 0.847% [at 19 µM]

Cc1cccc(C)n1
inactive: Potency [1] | Potency [2] | Potency [3] | Potency [4] | Potency [5] | Potency [19] | outcome [6] | Potency [7] | Potency [20] | outcome [8] | Potency [9] | Potency [10] | Potency [11] | Potency [12] | Potency [13] | Potency [14] | Potency [18]

O=S(=O)(O)c1cc(S(=O)(=O)O)c2ccc3c(S(=O)(=O)O)cc(S(=O)(=O)O)c4ccc1c2c43
inactive: activity, negative = inhibition [1] -6.24% [at 19 µM] | activity change, negative = cytotoxicity [2] 1.33% [at 19 µM] | activity change, negative = cytotoxicity [3] 1.19% [at 19 µM] | activation [4] 3.07% [at 19 µM] | activity change, negative = cytotoxicity [5] 6.71% [at 19 µM] | activation [19] -1.94% [at 19 µM] | cAMP activity change [6] 5.29% [at 18.9 µM] | activity change, negative = inhibition [7] -2.92% [at 19 µM] | activity change, negative = cytotoxicity [20] -2.62% [at 19 µM] | activation [8] -0.344% [at 19 µM] | activity change, negative = inhibition [9] 5.54% [at 18.9 µM] | activity change, negative = cytotoxicity [10] -15.6% [at 18.9 µM] | activity change, negative = cytotoxicity [11] -11.2% [at 19 µM] | activity change, negative = cytotoxicity [13] 10.3% [at 15.8 µM] | activation [14] 1.38% [at 15.8 µM] | activation [16] -0.321% [at 11.8 µM] | caspase activation [18] 0.784% [at 19 µM]

CC1(C)C(=O)N(CO)C(=O)N1CO
inactive: Potency [1] | Potency [2] | Potency [3] | Potency [5] | Potency [19] | outcome [6] | Potency [7] | Potency [20] | outcome [8] | Potency [9] | Potency [10] | Potency [11] | Potency [12] | Potency [13] | Potency [14] | Potency [15] | Potency [16] | Potency [17] | Potency [18]

CCc1c(Br)c(Br)c(Br)c(Br)c1Br
inactive: Potency [1] | Potency [2] | Potency [3] | Potency [4] | Potency [5] | Potency [19] | Potency [20] | Potency [9] | Potency [10] | Potency [11] | Potency [12] | Potency [13] | Potency [14] | Potency [15] | Potency [16] | Potency [17] | Potency [18]

COC(=O)CC#N
inactive: Potency [1] | Potency [2] | Potency [3] | Potency [5] | Potency [19] | outcome [6] | Potency [7] | Potency [20] | outcome [8] | Potency [9] | Potency [10] | Potency [11] | Potency [12] | Potency [13] | Potency [14] | Potency [15] | Potency [16] | Potency [18]
